Inconclusive results are not listed. The source made the active and inactive calls. The call rests on the fitted dose curve; in most records, active means well fitted curve in the direction sought with a large enough effect; inconclusive means small, poorly fitted or top-dose-only effect, or effect the other way, or another doubt; inactive means no such curve, though single readings can be large or run the other way.

From PubChem BioAssay AID2534 (National Center for Advancing Translational Sciences (NCATS), 2010) come the findings set out here.

Pyruvate kinase PKLR (Homo sapiens), sequence (P30613 whole entry, looked up): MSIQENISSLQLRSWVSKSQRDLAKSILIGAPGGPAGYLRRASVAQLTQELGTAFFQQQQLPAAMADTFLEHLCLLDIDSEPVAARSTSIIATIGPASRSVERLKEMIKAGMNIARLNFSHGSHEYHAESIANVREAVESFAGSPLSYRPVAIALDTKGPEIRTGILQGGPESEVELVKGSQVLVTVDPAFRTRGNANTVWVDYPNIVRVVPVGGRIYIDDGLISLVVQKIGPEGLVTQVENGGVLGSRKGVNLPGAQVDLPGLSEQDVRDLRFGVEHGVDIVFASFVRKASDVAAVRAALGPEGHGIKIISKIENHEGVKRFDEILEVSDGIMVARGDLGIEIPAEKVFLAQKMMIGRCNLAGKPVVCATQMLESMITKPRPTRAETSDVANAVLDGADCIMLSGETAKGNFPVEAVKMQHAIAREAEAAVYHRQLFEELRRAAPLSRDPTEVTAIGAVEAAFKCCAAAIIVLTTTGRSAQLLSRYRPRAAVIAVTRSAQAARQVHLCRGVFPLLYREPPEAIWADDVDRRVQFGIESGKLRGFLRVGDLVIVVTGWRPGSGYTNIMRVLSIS

The target of this assay is Pyruvate kinase PKLR (Homo sapiens) (UniProt P30613). In words: Secondary Concentration-Response Assay for Activators of Human Reticulocyte Pyruvate Kinase: for Probe SAR. As to conditions: purified hPK-R, ATP production, Kinase-Glo luminescence; series mostly up to 57.5 µM. The text has this:
NIH Chemical Genomics Center [NCGC]
Wael M. Rabeh, Lyudmila Nedyalkova and Hee-Wan Park [Structural Genomics Consortium, 100 College St. Toronto, Ontario, Canada]
Human pyruvate kinase reticulocyte (hPK-R) enzyme was supplied as a highly purified (>95% pure) preparation from Structural Genomics Consortium in Toronto (Ontario, Canada) and assayed for its ability to generate ATP from ADP using phosphoenolpyruvate (PEP) as a substrate. ATP generation was detected in a coupled reaction by luciferase-mediated luminescence, an ATP-dependent process. Pyruvate kinase substrates, PEP and ADP, were present in the assay at Km and approximately 10-fold below Km respectively. The enzyme was assayed at an intermediate level of activity to screen for both inhibitors and activators.
NCGC Assay Protocol Summary for R-isoform
Three uL of substrate mix (at r.t.) in assay buffer (50 mM Imidazole pH7.2, 50 mM KCl, 7 mM MgCl2, 0.01% Tween 20, 0.05% BSA) was dispensed into white solid bottom 1,536 well microtiter plates so that the final concentrations of substrates in the assay were 0.1 mM ADP and 0.5 mM PEP. 23 nL of compound were delivered by a pin tool and 1 uL of enzyme mix (final concentration of 0.1 nM) in assay buffer (4 degree Celsius) was added. Plates were incubated at room temperature for 1 hour. Two uL of detection mix (Kinase-Glo, Promega; at 4 degree Celsius protected from light) was added and luminescence read by a ViewLux (Perkin Elmer) at 1 second exposure/plate. Data were normalized to the uninhibited (row 31). Additionally, a no enzyme and 5-fold enzyme control was dispensed in row 32, split equally between the two conditions.
For `Cc1ccc(C)c(OC2=NS(=O)(=O)c3ccccc32)c1`, the compound was called inactive. As for `Cc1ccc(Cl)cc1NS(=O)(=O)c1cc2c(cc1F)NC(=O)CC2`, the call was inactive. For `O=C1CCc2cc(S(=O)(=O)Nc3ccc(F)c(Cl)c3)ccc2N1` the value was “inactive”; for `CN(C)c1cccc(S(=O)(=O)N2CCN(S(=O)(=O)c3ccc4c(c3)OCCO4)CC2)c1`, “inactive”. For the compound `COc1ccc(NS(=O)(=O)c2ccc3c(c2)CCC(=O)N3)cc1`, the call was inactive.

On to `Cc1cccc(NS(=O)(=O)c2ccc3c(c2)CCC(=O)N3)c1`, for which the outcome was inactive. Next, `O=C1CCc2cc(Cl)c(S(=O)(=O)Nc3ccc(Cl)c(Cl)c3)cc2N1`: “inactive”; `N#Cc1ccc(NS(=O)(=O)c2ccc3c(c2)CCC(=O)N3)cc1`: “inactive”. Next, `O=C1CCc2cc(S(=O)(=O)Nc3ccc(-c4ccccc4)cc3)ccc2N1`: “inactive”.

Take `O=C1c2ccccc2C(=O)N1c1nccs1`: the call was inactive.
